Laboratory results from PubChem BioAssay AID1117319 (Southern Research Institute, 2015).
Hit rate of the full screen: of about 260,000 compounds, about 1,500 (0.58%) were called active. About 5% were inconclusive and are not listed.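 How the source made its calls: active means inhibition above a set limit at one or more doses, reproduced on every date tested; inconclusive means results disagree between test dates, or hit never tested in dose response; inactive means the rest.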 A selection follows. Entries with a potency or affinity are not part of this list.

Biological target: Virion infectivity factor (Human immunodeficiency virus type 1 group M subtype B (isolate BH10)) + Virion infectivity factor (Human immunodeficiency virus type 1 group M subtype B (isolate BRU/LAI)) + Virion infectivity factor (Human immunodeficiency virus type 1 group M subtype B (isolate PCV12)) + Virion infectivity factor (Human immunodeficiency virus type 1 group M subtype B (isolate HXB2)) + DNA dC->dU-editing enzyme APOBEC-3G (Homo sapiens) (UniProt P69720+P69721+P69722+P69723+Q9HC16)
Assay: inhibitors of Vif binding to APOBEC3G peptide, primary screen, biochemical, TR-FRET, GST-Vif 1-94, biotin-A3G peptide, dose response retest (AID 1117319);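 further: Vif residues 1-94 fused to GST binding biotinylated APOBEC3G peptide 110-148; 0% = full assay without inhibitor and 100% = GST in place of GST-Vif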
Settings: hits give high values

inhibition, inactive:
CC(c1ccccc1)C1NC(C(=O)O)CS1 (stereo not given) -0.34%
Cc1ccc(CN2CCSc3ccc(C(=O)NCc4cccnc4)cc32)cc1 -7.4%
COc1ccc(C(=O)/C=C2/C(=O)Nc3ccccc32)cc1 11.7%
Cc1[nH]n(-c2ccccc2)c(=O)c1/C=C1\C=NN=C1c1ccccc1 -6.22%
COC(=O)c1c(NC(=O)c2nc3nc(C)cc(C(F)F)n3n2)sc2c1CCC2 -2.56%
CCN(CC)C(=O)c1sc(NC(=O)C(Sc2ccccc2)c2ccccc2)c(C(=O)OC(C)C)c1C (stereo not given) -1.62%
S=c1[nH]nc(-c2cccnc2)n1/N=C/C=C/c1ccccc1 32.9%
Cc1cccc(-c2n[nH]c(=S)n2/N=C/c2ccco2)c1 -4.06%
C(=C\c1ccccc1)/C=N/n1cnnc1 17.7%
C(/C=C/c1ccco1)=N/N1CCN(c2ccccc2)CC1 18.8%
CC(/C=N/n1c(-c2ccccc2)n[nH]c1=S)=C\c1ccco1 29%
CC(/C=N/n1c(-c2ccc(Cl)cc2)n[nH]c1=S)=C\c1ccco1 27.8%
Cc1cc(-c2n[nH]c(=S)n2/N=C/c2ccc(C)o2)n[nH]1 27.9%
S=c1[nH]nc(-c2cccnc2)n1/N=C/c1ccco1 3.51%
O=C(COC(=O)Cn1cnc2ccccc21)Nc1ccc(F)c(F)c1 -4.98%
C=CCSc1nnc(CNC(=O)c2ccccc2C)n1C(C)C 4.54%
CC(NC(=O)C(=S)N1CCN(C)CC1)c1ccccc1 (stereo not given) 0.7%
C=CCN1/C(=C2/SC(=S)N(C)C2=O)Sc2ccccc21 11.3%
CCc1noc(C)c1C(=O)OC(C)C(=O)Nc1ccccc1OC (stereo not given) 3.88%
COc1cccc(-c2nn(C)c3sc(C(=O)NCc4ccc5c(c4)OCO5)cc23)c1 -2.11%
Cn1nc(-c2ccccc2F)c2cc(C(=O)Nc3ccc4c(c3)OCCO4)sc21 -1.77%
Cc1nn(CC(=O)NC2CCS(=O)(=O)C2)c(C)c1[N+](=O)[O-] (stereo not given) -7.13%
Cc1cc(S(=O)(=O)N2CCOCC2)ccc1OCC(=O)N1CCCCC1 25.7%
Cc1ccc(NC(=O)CCNS(=O)(=O)c2cccc3nonc23)cc1 2.21%
CCc1cccc(NC(=O)CCNS(=O)(=O)c2cccc3nonc23)c1 9.44%
CC(C)Cn1c2c(c(=O)[nH]c1=O)C(NS(=O)(=O)c1ccc(Cl)cc1)(C(F)(F)F)C(=O)N2 (stereo not given) -5.6%
COc1cccc(C(=S)N2CCCC2)c1OC 0.47%
O=C1C2CCCN2C(=O)N1CCCCN1CCN(c2ccc(F)cc2)CC1 (stereo not given) -0.87%
O=C1C2CCCN2C(=O)N1CCCN1CCN(c2ccc([N+](=O)[O-])cc2)CC1 (stereo not given) -0.31%
COc1cccc(-n2nc(C(N)=O)c(O)cc2=O)c1 -7.89%
O=C(O)CCC(=O)NNc1ncnc2ccccc12 -0.06%
CC(=O)NNc1ncnc2ccccc12 16%
Cc1cc(N/N=C/c2ccncc2)nc2ccccc12 8.69%
COC(=O)CC1SC(=O)NC1=Nc1ccc(C)cc1 (stereo not given) 19.1%
CCCCn1c(N)c(N(CCOC)C(=O)c2ccc(OCc3c(C)noc3C)cc2)c(=O)[nH]c1=O 5.41%
O=C(CSc1ncnc2sccc12)Nc1ccccc1F -5.44%
O=C(CSc1ncnc2sccc12)Nc1ccccc1 -6.5%
Cc1ccc2c(c1)C(c1ccccc1)CC(=O)O2 (stereo not given) -9.94%
Nn1c(SCC(=O)Nc2ccc3c(c2)OCO3)nnc1C(F)(F)F 1.55%
Cn1c(SCCC#N)nnc1-c1ccc(F)cc1 11.1%
O=C(O)CSc1nnc(-c2ccncc2)n1C1CCCCC1 -0.35%
C/C(=C\C(=O)c1ccc(C)cc1)Nc1ccc(N2CCOCC2)cc1 11.1%
COc1ccc2nc(C)cc(Nc3ccccc3OC)c2c1 -8.19%
Cc1cccc(S(=O)(=O)c2c(C)cc(C)nc2Cl)c1 -4.17%
COc1ccc(CN2CCN(c3nc4ccccc4s3)CC2)cc1 -11.5%
Cc1ccc(CN(Cc2ccccc2)C(=S)Nc2ccccc2C)o1 13.2%
CN(C)/C=C1/Sc2ccccc2C1=O -7.14%
CC(=O)N(C)/C=C1\Sc2ccccc2C1=O 1.33%
CCOC(=O)C(CC(=O)O)N1CCCCC1 (stereo not given) -2.07%
Cc1ccc(C(=O)Nc2ccc(F)cc2)o1 -0.54%
Cc1ccc(C(=O)Nc2ccc(CC(=O)O)cc2)o1 1.07%
CCOC(=O)c1ccc(N/C=C/C(=O)C(C)(C)C)cc1 5.83%
COc1ccc(N/C=C/C(=O)C(C)(C)C)cc1 -3.89%
CCN(CC(=O)Nc1c(F)cccc1F)C(=O)C1CC(=O)N(CCc2ccccc2)C1 (stereo not given) 5.22%
CN(CCC#N)C(=O)CC1(Cc2ccccc2)CCOC(C)(C)C1 (stereo not given) -1.26%
Cc1cccc(Nc2c([N+](=O)[O-])ccc3nonc23)c1C -5.88%
Cc1cc(C)cc(NC2=NCC(=O)N2Cc2ccccc2)c1 2.08%
CCOCCCNC(=O)Cn1cnc2c(cnn2-c2ccc(F)cc2)c1=O -2.53%
Cc1ccccc1N(C=O)c1ccccc1C -8.26%
COc1cccc(OCCNS(=O)(=O)c2cccc([N+](=O)[O-])c2)c1 -4.86%
O=[N+]([O-])c1cc(Cl)c2cccnc2c1O -6.11%
O=[N+]([O-])c1cc(F)c2cccnc2c1O 18.9%
Oc1c(CN2CCOCC2)cc(COCc2ccccc2)c2cccnc12 29.4%
O=[N+]([O-])c1cc(CN2CCN(c3ccccc3)CC2)c(O)c2ncccc12 12.7%
Oc1c(Cl)cc(CN2CCCCC2)c2cccnc12 10.4%
CCOc1cccc(CN2CCN(c3cccc(C(F)(F)F)c3)CC2)c1O 28.2%
O=[N+]([O-])c1ccc(O)c2cccnc12 -6.29%
Cc1ccc([N+](=O)[O-])c2cccnc12 1.02%
CCOC(=O)c1cc(-c2cccs2)[nH]n1 3.68%
O=C1C(c2ccccc2)c2ccccc2N1Cc1ccccc1 (stereo not given) -2.08%
CCOc1ccc(OCCn2ccnc2)cc1 -0.21%
Cc1nc2ccc(NS(=O)(=O)c3cccc([N+](=O)[O-])c3)cc2s1 -2.07%
Cc1nc2ccc(NC(=O)NCCCO)cc2s1 -2.1%
O=C(Nc1ccc(N2CCOCC2)cc1)Nc1ccc2nc(-c3ccco3)c(-c3ccco3)nc2c1 16%
COCCNC(=O)Nc1ccc2nc(-c3cccs3)c(-c3cccs3)nc2c1 13.9%
O=C(NCCO)Nc1ccc2nsnc2c1 13.2%
COCCNC(=O)Nc1ccc2nc(C)sc2c1 3.2%
O=C(Nc1ccc2nc(-c3cccs3)c(-c3cccs3)nc2c1)NC1CC1 -3.31%
OCCCNC(=S)Nc1ccc2nc(-c3ccccn3)c(-c3ccccn3)nc2c1 16.7%
O=C(Nc1ccc2nsnc2c1)NC1CCCCC1 -12.3%
COc1cc2[nH]c(=O)c(C(=O)NCc3ccc(C)cc3)c(O)c2cc1OC -8.1%
O=C1NC[C@H](c2ccccc2)N(CCc2cc(C(F)(F)F)cc(C(F)(F)F)c2)C1=O -3.13%
COC(=O)c1sc2nc(C)c([N+](=O)[O-])c(C)c2c1N 6.2%
CC(C)c1nnc(NC(=O)CC(=O)Nc2ccccc2C(=O)O)s1 15.4%
CCOC(=O)c1c(NC(=O)COC(=O)CCOc2ccc(OCC)cc2)sc(C(=O)N(C)C)c1C -2.2%
Cc1nc(CC(=O)Nc2nccs2)cs1 -1.06%
COC(=O)C1=C(C(=O)OC)[C@@H]2Nc3ccccc3[C@@]23C[C@@H](C(=O)OC)N=C3N1 0.57%
CN(CC(=O)Nc1ccccc1N1CCOCC1)S(=O)(=O)c1ccc(F)cc1 4.33%
O=C(c1ccc(Cl)cc1)c1cnc(-c2ccc(Cl)cc2)s1 -4.73%
O=C(CCCCl)Nc1c2c(nn1-c1ccccc1)CSC2 -3.73%
Cc1cc2nc(C3CCN(Cc4nnnn4Cc4cccs4)CC3)[nH]c2cc1C 1.05%
COC(=O)C1CC(c2ccccc2)N(c2ccccc2)O1 (stereo not given) -1.63%
CS(=O)(=O)N1CCCC(C(=O)NCCCN2CCN(Cc3ccccc3)CC2)C1 (stereo not given) 8.72%
CS(=O)(=O)N1CCCC(C(=O)NCCN2CCC(Cc3ccccc3)CC2)C1 (stereo not given) -4.71%
COc1ccccc1/C=C/C(=O)OCC(=O)Nc1ccccc1Sc1ccccc1 -5.26%
Cc1cc(C(=O)N(C)Cc2c(F)cccc2Cl)c2ccccc2n1 -2.57%
Cc1ccc(S(=O)(=O)CCC(=O)OCc2cc(C)ccc2C)cc1 4.12%
Cc1cc(C(=O)CSc2ncccn2)c(C)n1Cc1ccco1 -2.83%
CCn1c(C)cc(C(=O)CSc2nnc(-c3ccco3)o2)c1C 6.55%
COc1cccc(/C=C/C(=O)OCC(=O)Nc2cc(S(=O)(=O)N3CCOCC3)ccc2C)c1 -9.36%
